Bioassay records: PubChem BioAssay, National Center for Advancing Translational Sciences (NCATS)
MCF10A rereplic: induces DNA re-replication in MCF 10a normal breast cells; MCF 10A DNA re-replication, Hoechst nuclear intensity, 48 h; Potency, µM (series often up to 46.1 µM), without a hit: at the top dose activity, positive = re-replication, hits mostly activators; actives 2.9% (n = 350,000); also: % of control where 0% means no effect; nearly all actives have a fitted effect of over 50% in size
SW480 rerep: DNA re-replication induction in SW480 cells; actives 1.8% (n = 340,000); Potency, µM (top dose mostly 46.1 µM), inactives show top-dose re-replication activation, usual class: activators; SW480 DNA re-replication, Hoechst DNA content imaging, 48 h; also: % of control where 0% means no effect; nearly all actives have a fitted effect of over 55% in size
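250 cells/well; 23 nL cpd via pin tool; 48 hr, 37 C, 5% CO2; Hoechst 40 min; imager read of total nuclear intensity, ex 405/em 500-530 nm.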
KB-V1 MDR tox: kills drug-selected multidrug resistant KB-V1 cells; actives 3.4% (n = 400,000); Potency, µM (top dose mostly 46.1 µM), hits mostly cytotoxic; KB-V1 MDR cells viability, CellTiter-Glo, 72 h; also: % is scaled to controls: 0 for no effect and ±100 for the full control effect; nearly all actives have a fitted effect of over 60% in size
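KB-V1, DMEM (no phenol red) + 10% FBS; cpd pin-transferred, titration series; 72 h, 37 degrees C; CellTiter-Glo, luminescence. Data normalized, curve-fit.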
HT1080 IDH1KD tx: HT-1080 IDH1 knockdown cell toxicity (counter line); actives 2% (n = 360,000); Potency, µM (highest dose often 46.1 µM), for inactives: top-dose activity, negative = toxicity, usual class: cytotoxic; HT-1080 IDH1 knockdown viability, ATP luminescence, 48 h;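 also: 0% = DMSO wells and -100% = cell-free medium wells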
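% activity derives from luminescence (CellTiter-Glo), normalised to DMSO and no-cell wells. HT-1080-IDH1KD cells, 750/well, had 48 h compound exposure at 37 °C.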
HT1080-NT tox: kills 2HG-producing HT-1080-NT fibrosarcoma cells; HT-1080-NT fibrosarcoma viability, CellTiter-Glo ATP luminescence, 48 h; Potency, µM (series often up to 46.1 µM), for the others: at the highest dose activity, negative = less viability, hits mostly cytotoxic; actives 1.6% (n = 360,000);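 also: NT is the 2HG producing partner of a matched IDH1 knockdown line; 0% = DMSO-treated cells and -100% = media-only wells without cells; nearly all actives have a fitted effect of over 55% in size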
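Compounds were tested in concentration-response format on HT-1080-NT cells for 48 hours at 37 degrees C. Cell viability came from CellTiter-Glo luminescence; curves were classified by r2, response magnitude and activity.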
KB-3-1 tox: kills parental KB-3-1 adenocarcinoma cells; KB-3-1 viability, CellTiter-Glo ATP luminescence, 72 h; actives 1.4% (n = 400,000); Potency, µM (titrated, usually from 46.1 µM), actives largely listed as cytotoxic; also: % is scaled to controls: 0 for no effect and ±100 for the full control effect; nearly all actives have a fitted effect of over 60% in size
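Parental KB-3-1 viability, qHTS format: 72 h compound exposure, 37 °C; CellTiter-Glo; media-only wells and DMSO plates as controls; concentration-effect fits on corrected data.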
Starred values were filed as active, the others as inactive; i = inactive; ? = inconclusive; nt = no result shown; [ ] = dose if it differs, or a comment. Hits are enriched below; roughly 7.9% of the tested compounds scored in any of these assays. Calls follow the shape of the dose curve; as a rule, active = well fitted curve in the direction sought with a large enough effect; inconclusive = small, poorly fitted or top-dose-only effect, or another doubt; inactive = no such curve, though single readings can be large; an effect the other way counts as inactive or inconclusive. Potency is read from the fitted curve at half-maximal effect.

SMILES	MCF10A rereplic	SW480 rerep	KB-V1 MDR tox	HT1080 IDH1KD tx	HT1080-NT tox	KB-3-1 tox
CCc1ccccc1NC(=O)CN1C(=O)c2cccnc2Sc2ccccc21	nt	nt	i	nt	nt	i
O=[N+]([O-])c1cc(/C=N/O)ccc1SCc1ccccc1Cl	?	?	21µM*	?	?	i
Cc1ccccc1-c1noc(-c2ccccc2OCC(=O)Nc2cccc([N+](=O)[O-])c2)n1	nt	nt	i	nt	nt	i
Cc1cc(N2CCOCC2)ccc1/C=C\[N+](=O)[O-]	18µM*	5.8µM*	?	5.8µM*	4.1µM*	i
O=C(NCc1ccccc1Cl)c1cc2cccc3c2n1CCS3	nt	nt	i	nt	nt	?
Cc1sc2ncnc(N3CCC(C(=O)Nc4ccccc4C(C)(C)C)CC3)c2c1C	18%	?	?	-22%	-3%	i
NNC(=O)c1cc2c(s1)-c1cc(Cl)ccc1SC2	21µM*	29µM*	i	?	?	?
Cc1ccc(-n2nc3ccc(N)cc3n2)cc1	?	16µM*	i	-18%	-21%	i
COc1ccc(OC)c(-c2noc(CSc3nnc(Cc4ccccc4)n3-c3cccc(C)c3)n2)c1	nt	nt	i	nt	nt	i
N#CC1(Cc2ccccc2Cl)c2ccccc2C=CN1C(=O)c1ccccc1 (centres undefined)	11%	4%	21µM*	7%	-2%	?
CN(C(=O)CSc1nc2ccc(NC(=O)c3cccc(F)c3)cc2s1)c1ccccc1	nt	nt	9.2µM*	nt	nt	?
CC1CCCN(CCCNC(=O)c2cc3c(s2)-c2ccccc2OC3)C1 (centres undefined)	?	?	i	?	21µM*	?
Cc1ncccc1C(=O)N1CCCC(c2cc(C(=O)Nc3ccc(C(C)(C)C)cc3)no2)C1 (centres undefined)	nt	nt	i	?	21µM*	i
CCN(CCCNC(=O)CCCN1C(=O)COc2ccc(C)cc21)c1cccc(C)c1	3%	-3%	12µM*	-6%	0%	i
CC(=O)Nc1c(Cl)c(Cl)c2c(c1Cl)C(=O)c1cc(Cl)ccc1-2	0%	-1%	15µM*	16%	3%	21µM*
Cc1ccc(-c2csc(N3CCN(CCCn4c(-c5ccncc5)nc5ccccc54)CC3)n2)cc1	23µM*	?	18µM*	?	?	?
O=C(Cn1cc(C(=O)C2CC2)c2ccccc21)Nc1ccc(Br)cc1	nt	nt	i	nt	nt	i
CCc1cc(=O)oc2c3c(cc(OCC(=O)Nc4cccnc4)c12)OC(C)(C)CC3	?	0%	16µM*	-20%	-1%	i
COCCCn1c2nc3ccccc3nc2c2c(=O)n(CC3CCCO3)cnc21 (centres undefined)	6%	3%	i	4%	1%	i
CN(C)c1ccc(C(C(=O)NCC2CCCO2)N(C(=O)c2snc(C(N)=O)c2N)c2ccccc2)cc1 (centres undefined)	?	-19%	i	11%	11%	i
CCOC(=O)c1cnc(-n2nc(C)cc2C)nc1Nc1ccc(O)cc1	-3%	-8%	?	9%	15%	?
Cc1ccc(NS(=O)(=O)c2cc(NC(=O)C(C)Oc3ccccc3)ccc2C)c(C)c1 (centres undefined)	23%	2%	18µM*	?	-30%	?
O=C1c2c(-c3ccc(Br)cc3)noc2CCN1Cc1cn(Cc2cccnc2)nn1	nt	nt	23µM*	-7%	-18%	?
CCc1nc2ccc(C(=O)NCc3ccc(OC)c(OC)c3)cc2nc1CC	nt	nt	i	nt	nt	i
Cn1c(=O)c(=O)n(C)c2cc(N3CCCC3)c(NC(=O)c3ccccc3Cl)cc21	nt	nt	i	nt	nt	i
SMILES	MCF10A rereplic	SW480 rerep	KB-V1 MDR tox	HT1080 IDH1KD tx	HT1080-NT tox	KB-3-1 tox
Cc1ccccc1NCC(=O)N/N=C\c1ccc2c(c1)OCO2	-4%	-10%	i	-10%	-4%	i
O=C(NNc1ccccc1Br)C(O)(c1cccc(C(F)(F)F)c1)c1cccc(C(F)(F)F)c1	?	?	18µM*	?	21µM*	?
CCOc1cc(/C=C/C(=O)c2ccc(C)cc2)ccc1OCC(=O)N(C)C	23µM*	?	15µM*	?	-25%	?
Cn1cc(/C=N\NC(=O)C2COc3ccccc3O2)c2ccccc21 (centres undefined)	5.8µM*	17%	nt	nt	nt	nt
COc1cccc(NC(=O)CN2C(=O)c3cccc4cccc2c34)c1	nt	nt	?	nt	nt	i
COCCNc1oc(/C=C/c2ccccc2)nc1C#N	15%	1%	i	0%	3%	i
Cc1ccc(S(=O)(=O)N2CCN(c3nc(-c4ccnnc4)nc4ccccc34)CC2)cc1	nt	nt	nt	11%	4%	nt
COC(=O)c1cc(Cc2ccc(N)c(C(=O)OC)c2)ccc1N	4%	2%	21µM*	-6%	5%	?
O=C(N/N=C/c1ccc(F)cc1)c1cc(-c2ccc3c(c2)OCO3)n[nH]1	29µM*	4%	i	?	?	i
O=C(N/N=C/c1ccc([N+](=O)[O-])o1)c1cn2ccc3ccccc3c2n1	?	21µM*	i	3%	-16%	i
CCCSc1nnc(NC(=O)c2sc3nc(-c4cccs4)ccc3c2N)s1	?	19%	i	-12%	-11%	i
O=C1C(Nc2ccccc2)=C(NS(=O)(=O)c2ccccc2)C(=O)c2ccccc21	-2%	-1%	?	-14%	-17%	i
COc1ccccc1CNC(=O)Cc1csc(NC(=O)Nc2ccccc2OC)n1	?	2%	?	2%	7%	i
O=C(Nc1nc2cc3c(cc2s1)OCCO3)C1=COCCO1	1%	-4%	i	13µM*	15µM*	i
COc1ccc(N(CC(=O)Nc2cc(Cl)ccc2C)S(=O)(=O)c2c(C)n[nH]c2C)cc1	-4%	-1%	i	?	?	9.2µM*
C=CCNC(=S)N/N=C/c1ccc(N(CC)Cc2ccccc2)cc1	?	18µM*	13µM*	?	-15%	?
O=S(=O)(c1ccc(-c2cnc(C3CC3)o2)cc1)N1CCN(c2ccc(F)cc2)CC1	nt	nt	i	nt	nt	?
COc1ccc(/C=C2\CCCc3c2nc2ccccc2c3C(=O)OCC(=O)c2c(N)n(C)c(=O)n(C)c2=O)cc1	4.6µM*	?	nt	nt	nt	nt
